# Results published in PubChem BioAssay (NCATS).
# Inconclusive results are not listed. Values without a mark were called inactive. The source made the active and inactive calls. Calls come from the whole dose curve; as a rule, active = well fitted inhibition curve with a large enough effect; inconclusive = small, poorly fitted or top-dose-only effect; inactive = no such curve, though single readings can be large or run the other way.
# Target: Retinaldehyde dehydrogenase 3 (Homo sapiens) (UniProt P47895)
# Assay: qHTS for Inhibitors of the Aldehyde Dehydrogenase Family (ALDH1A3) Primary screen (AID 2061315);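 note: plate controls were DMSO vehicle for no effect and reference inhibitor for full effect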
# Conditions: ALDH inhibition qHTS; series mostly up to 56 µM; activity change, negative = inhibition: at the top concentration
Compound,"activity change, negative = inhibition",Potency
COc1ccc(NC(=O)c2cnn3c(-c4ccccc4)cc(C)nc23)cc1,-0.629%,–
COc1cccc(C2=Nn3c(nnc3-c3cccc(OC)c3OC)SC2)c1,14.7%,–
Cc1cc(C)cc(N2CCN(C(=S)Nc3cc(C)cc(C)n3)CC2)c1,11.7%,–
Cc1cc(NS(=O)(=O)c2ccc(NC(=O)CCc3ccc(Cl)c(Cl)c3)cc2)no1,1.22%,–
CC(O)c1ccc(-c2ccc3ncnc(NCCc4cnc[nH]4)c3c2)o1 (stereo not given),-9.55%,–
Cc1cc(-c2nnc3n2CCCCCCC3)c(C)n1-c1ccccc1,12.2%,–
N=c1c2c(ncn1CCN1CCOCC1)Oc1ccc3ccccc3c1C2c1ccccc1 (stereo not given),1.6%,–
O=C(O)c1ccc2c(c1)C(=O)N([C@H](Cc1c[nH]c3ccccc13)C(=O)O)C2=O,3.52%,–
C=CCc1cccc(CNc2ccc(S(=O)(=O)Nc3nccs3)cc2)c1O,7.7%,–
Cc1ccc(NS(=O)(=O)c2cc3c(cc2NCCO)NC(=O)CC3)cc1C,8.88%,–
Cc1ccc2nc(NC3=NC4(CCCC4)C4=C(CCCC4=O)N3)oc2c1,17.3%,–
Cc1ccc(-c2ccc(=O)n(CC(=O)N(C)C(C)C(C)C)n2)cc1 (stereo not given),21.8%,–
CC(C)(C)OC(=O)N1CCC(C(=O)Nc2ccc([S+](=O)([O-])Nc3nccs3)cc2)CC1,0.266%,–
Cc1cc(C)nc(NC(=S)N2CCN(c3nc(C)cnc3C)CC2)c1,23.6%,–
Cn1c2cc(Br)sc2c2cnn(Cc3ccccc3F)c(=O)c21,–,inactive
O=S(=O)(Nc1cccc2cccnc12)c1ccc(Br)cc1,-24.1%,–
Cc1ccc(OCCn2c(CCNC(=O)OC(C)(C)C)nc3ccccc32)cc1,8.68%,–
N#CCC(C1CCCC1)n1cc(-c2ncnc3[nH]ccc23)cn1 (stereo not given),7.07%,–
CCOC(=O)c1nnc(N[S+](=O)([O-])c2ccc(NC(=O)Cc3ccc(Cl)c(Cl)c3)cc2)s1,8.06%,–
COc1ccc(NC(=O)c2cnn3c(C)cc(C)nc23)cc1F,-15.6%,–

Compound,"activity change, negative = inhibition",Potency
O=C(NCCc1nc2ccccc2n1CCOc1ccc2cccnc2c1)C1CCCCC1,-7.76%,–
O=C1CCCC2=C1C1(CCCC1)N=C(Nc1nc3cc(Br)ccc3o1)N2,24.4%,–
Cc1ccc(-c2ccc(=O)n(CC(=O)NCCC3CC3)n2)cc1,-16.4%,–
Oc1ccc(CNc2nccc3ccccc23)c2cccnc12,-16%,–
Cc1cccc(-c2nnc(C)n2CCCn2ccnc2)c1N,-5.59%,–
COc1cc(O)c(C(CC(=O)N2CCC(Cc3ccccc3)CC2)c2ccc(C)cc2)c(OC)c1 (stereo not given),0.852% [at 114 µM],–
O=C(Nc1ccc2ccccc2c1)Nc1nnc(-c2ccc(Cl)cc2)s1,-8.01%,–
Cc1ccc(N[S+](=O)([O-])c2cc3c(cc2Cl)CCC(=O)N3)cc1Br,-1.1%,–
CC(C)CN1CC2=C(C1=O)C(c1ccccc1Cl)N=C(Nc1nc3ccccc3o1)N2 (stereo not given),24.8%,–
COc1ccc2cc3c(NC(=O)c4ccco4)nn(C)c3nc2c1,0.41%,–
COc1cccc(Cn2ncc3c4sc(SC)cc4n(C)c3c2=O)c1,5.37%,–
NC(=O)C1CCN(c2nc(-c3ccc4c(c3)CCO4)cs2)CC1,26.5%,–
O=[S+]([O-])(Nc1ccc(C2CCNCC2)cc1)c1ccc(NCc2ccc(Br)cc2O)cc1,10.3%,–
Cc1ccc(OCCn2c(CCNC(=O)c3cc([N+](=O)[O-])ccc3[N+](=O)[O-])nc3ccccc32)cc1,-7.31%,–
c1nc(N2CCCCC2)c2cc(-c3ccc4c(c3)OCO4)ccc2n1,5.12%,–
COc1ccc(C(=O)Nc2nnc(-c3ccco3)o2)cc1OC,-11.3%,–
COc1cc(F)c(S(=O)(=O)N2CCN(S(=O)(=O)c3ccc(NC(C)=O)cc3)CC2)c(F)c1,-2.84%,–
O=C(OCC#CCSc1nnc(-c2cccc3ccccc23)o1)c1cc(F)c(F)c(F)c1,19.7%,–
CCC(=O)NC(c1ccc2c(c1)OCO2)c1cc(Cl)c2cccnc2c1O (stereo not given),-29%,–
CCOC(=O)c1cnc2ccc(-c3cncc(NS(=O)(=O)c4ccccc4)c3)cn12,17%,–
